# Reference: the supplement of paper PMC7156485
# How the values were obtained:
# Conditions in all cases: concentration: 10 µM; 24 h
# HCC1569 [1] = experiment: cell number relative to DMSO (% of DMSO); higher = more cells (less growth inhibition / toxicity)
# Summary of the method: (§1)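 HCC1569 and TDF cells (800 per well, 384-well plates, RPMI with 10% FBS) were treated with compounds at 10 µM for 24 h at 37 °C, in triplicate. Cells were fixed in 3.7% formaldehyde and stained with a rabbit anti-H1.0 antibody, an AlexaFluor 647 secondary and DAPI; six fields per well were imaged at ×10. H1.0 nuclear intensity or cell number is expressed as percent of the plate DMSO control, taking the median of replicates. HCC1569 values were smoothed for positional effects.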
# TDF [2] = experiment: as above
# Summary of the method: as §1
# TDF [3] = experiment: H1.0 immunofluorescence intensity relative to DMSO (% of DMSO); higher = stronger H1.0 induction, active = 120 or more
# Summary of the method: as §1
# HCC1569 [4] = experiment: H1.0 immunofluorescence intensity relative to DMSO (% of DMSO); higher = stronger H1.0 induction, active = 140 or more
# Summary of the method: as §1
# 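Throughout, for H1.0 immunofluorescence intensity relative to DMSO: TDF is a line of transformed human dermal fibroblasts of mesenchymal origin.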
# 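Throughout, for cell number relative to DMSO: TDF denotes transformed human dermal fibroblasts of mesenchymal origin.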
Compound,cell number (HCC1569 [1]),cell number (TDF [2]),H1.0 immunofluorescence intensity (TDF [3]),H1.0 immunofluorescence intensity (HCC1569 [4])
NS(=O)(=O)c1cc2c(cc1Cl)NC(C1CC3C=CC1C3)NS2(=O)=O (stereo not given) [Cyclothiazide],100,105,111 (inactive),99.5 (inactive)
Nc1nc(=O)c2nc(Br)n(C3OC4COP(=O)([O-])OC4C3O)c2[nH]1.[Na+] (stereo not given) [8-Bromo-cGMP sodium],101,100,93.4 (inactive),92.8 (inactive)
COc1nccc(-c2c(-c3ccc(F)cc3)ncn2C2CCC(O)CC2)n1 (stereo not given),100,112,85.5 (inactive),117 (inactive)
O=C(NC(Cc1cc(=O)[nH]c2ccccc12)C(=O)O)c1ccc(Cl)cc1 (stereo not given) [Rebamipide],104,99.7,93.2 (inactive),105 (inactive)
NC(=O)c1cccc(-c2cccc(OC(=O)NC3CCCCC3)c2)c1,97.3,97.5,105 (inactive),124 (inactive)
CCC=CCC=CCC=CCC=CC=CC(O)CCCC(=O)O (racemic),106,94.7,103 (inactive),99 (inactive)
COc1ccc2c(OC)c3ccoc3nc2c1OC [Skimmianine],100,98.2,99.1 (inactive),96.2 (inactive)
Cl.Cl.Cl.NCCCCNCCCN [Spermidine trihydrochloride],99.7,97.2,102 (inactive),82 (inactive)
CC(C=CC1=C(C)CCCC1(C)C)=CC=CC(C)=CC(=O)O [Retinoic acid],104,102,95.8 (inactive),120 (inactive)
S=C([S-])OC1CC2CC1C1CCCC21.[K+] (stereo not given),102,97.1,90.2 (inactive),98.2 (inactive)
